In article PMC11006913 one finds binding signal data, which are given here for 40 sequences.

Sequence of PRRX1 (Homo sapiens, UniProt P54821 80-166) (P54821 80-166): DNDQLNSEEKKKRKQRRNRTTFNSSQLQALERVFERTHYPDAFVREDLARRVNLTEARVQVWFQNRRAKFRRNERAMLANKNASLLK

The target in one experiment is PRRX1 (Homo sapiens, UniProt P54821 80-166, F113S). Kind of experiment: PBM; 200 nM protein, PBS. Conditions: dsDNA, one strand shown.
Sequence of PRRX1 (Homo sapiens, UniProt P54821 80-166, F113S) (P54821 80-166 F113S): as the sequence (P54821 80-166) above, with F34S counted along it
In the case of GCGGTTCC, the binding signal was 9.66 upbm affinity estimate (log intensity, higher = more binding, comparable within an allelic series).

Consider GAATTATC, for which the binding signal is 10.5 upbm affinity estimate (log intensity, higher = more binding, comparable within an allelic series).

For the sequence CGGACGAC, the binding signal was 9.43 upbm affinity estimate (log intensity, higher = more binding, comparable within an allelic series).

In the case of CCATGACG, the binding signal was 9.32 upbm affinity estimate (log intensity, higher = more binding, comparable within an allelic series).

For the sequence AATCATCC, the binding signal is 10.3 upbm affinity estimate (log intensity, higher = more binding, comparable within an allelic series).

CCAGGGAG: the binding signal is 9.19 upbm affinity estimate (log intensity, higher = more binding, comparable within an allelic series).

Take AATATTAG: the binding signal was 10.5 upbm affinity estimate (log intensity, higher = more binding, comparable within an allelic series).

For AATCATGT, the binding signal is 10.4 upbm affinity estimate (log intensity, higher = more binding, comparable within an allelic series).

CGTCACCC: the binding signal was 9.47 upbm affinity estimate (log intensity, higher = more binding, comparable within an allelic series).

For the sequence ACTTTATG, the binding signal was 10 upbm affinity estimate (log intensity, higher = more binding, comparable within an allelic series).

In the case of CATCGGAC, the binding signal is 9.34 upbm affinity estimate (log intensity, higher = more binding, comparable within an allelic series).

For the sequence GACGACGC, the binding signal was 9.47 upbm affinity estimate (log intensity, higher = more binding, comparable within an allelic series).

On to CTGATGAA, for which the binding signal was 10 upbm affinity estimate (log intensity, higher = more binding, comparable within an allelic series).

In the case of AACCAATT, the binding signal is 10.4 upbm affinity estimate (log intensity, higher = more binding, comparable within an allelic series).

Turning to CCGAACCC, the binding signal was 9.23 upbm affinity estimate (log intensity, higher = more binding, comparable within an allelic series).

Regarding AGGTTCGC, the binding signal was 9.34 upbm affinity estimate (log intensity, higher = more binding, comparable within an allelic series).

For CAGAGAGC, the binding signal is 9.56 upbm affinity estimate (log intensity, higher = more binding, comparable within an allelic series).

Consider CGTGTGCA, for which the binding signal is 9.54 upbm affinity estimate (log intensity, higher = more binding, comparable within an allelic series).

On to ACGTCGCC, for which the binding signal was 9.31 upbm affinity estimate (log intensity, higher = more binding, comparable within an allelic series).

Take AATAGGGT: the binding signal is 10.2 upbm affinity estimate (log intensity, higher = more binding, comparable within an allelic series).

Take ATCAATTC: the binding signal is 10.1 upbm affinity estimate (log intensity, higher = more binding, comparable within an allelic series).

Consider GAGGCTGC, for which the binding signal is 9.31 upbm affinity estimate (log intensity, higher = more binding, comparable within an allelic series).

Turning to TAAACTCA, the binding signal is 10.1 upbm affinity estimate (log intensity, higher = more binding, comparable within an allelic series).

Consider GCGTGCCA, for which the binding signal was 9.08 upbm affinity estimate (log intensity, higher = more binding, comparable within an allelic series).

As to GGACAACC, the binding signal is 9.36 upbm affinity estimate (log intensity, higher = more binding, comparable within an allelic series).

On to GCACGTCC, for which the binding signal was 9.49 upbm affinity estimate (log intensity, higher = more binding, comparable within an allelic series).

Consider GCTCCAGA, for which the binding signal was 9.35 upbm affinity estimate (log intensity, higher = more binding, comparable within an allelic series).

CATATTGG: the binding signal was 10 upbm affinity estimate (log intensity, higher = more binding, comparable within an allelic series).

Turning to AGATCAAT, the binding signal is 10.1 upbm affinity estimate (log intensity, higher = more binding, comparable within an allelic series).

Take CCAAGCTC: the binding signal was 9.29 upbm affinity estimate (log intensity, higher = more binding, comparable within an allelic series).

Consider AGGTTTAA, for which the binding signal was 10.1 upbm affinity estimate (log intensity, higher = more binding, comparable within an allelic series).

In the case of GAAAGACC, the binding signal is 9.56 upbm affinity estimate (log intensity, higher = more binding, comparable within an allelic series).

For the sequence CCGACCCC, the binding signal is 9.1 upbm affinity estimate (log intensity, higher = more binding, comparable within an allelic series).

Take TTAACAAA: the binding signal is 10.5 upbm affinity estimate (log intensity, higher = more binding, comparable within an allelic series).

As to CGCGTCAG, the binding signal is 9.4 upbm affinity estimate (log intensity, higher = more binding, comparable within an allelic series).

As for ACCGTGCG, the binding signal was 9.48 upbm affinity estimate (log intensity, higher = more binding, comparable within an allelic series).

Take GCCAGCAC: the binding signal was 9.45 upbm affinity estimate (log intensity, higher = more binding, comparable within an allelic series).

In the case of CTCCGTAC, the binding signal is 9.47 upbm affinity estimate (log intensity, higher = more binding, comparable within an allelic series).

For the sequence ACGCGCGG, the binding signal was 9.42 upbm affinity estimate (log intensity, higher = more binding, comparable within an allelic series).

Turning to TCGTAACA, the binding signal is 10.2 upbm affinity estimate (log intensity, higher = more binding, comparable within an allelic series).

A further experiment has as its target PRRX1 (Homo sapiens, UniProt P54821 80-166). Kind of experiment: PBM; 200 nM protein, PBS. Conditions: dsDNA, one strand shown.
In the case of GCGGTTCC, the binding signal was 9.31 upbm affinity estimate (log intensity, higher = more binding, comparable within an allelic series).

Take GAATTATC: the binding signal was 12.9 upbm affinity estimate (log intensity, higher = more binding, comparable within an allelic series).

As for CGGACGAC, the binding signal was 9.26 upbm affinity estimate (log intensity, higher = more binding, comparable within an allelic series).

Consider CCATGACG, for which the binding signal was 9.37 upbm affinity estimate (log intensity, higher = more binding, comparable within an allelic series).

For AATCATCC, the binding signal was 12.1 upbm affinity estimate (log intensity, higher = more binding, comparable within an allelic series).

On to CCAGGGAG, for which the binding signal was 8.8 upbm affinity estimate (log intensity, higher = more binding, comparable within an allelic series).

As for AATATTAG, the binding signal was 12.4 upbm affinity estimate (log intensity, higher = more binding, comparable within an allelic series).

Turning to AATCATGT, the binding signal was 12.2 upbm affinity estimate (log intensity, higher = more binding, comparable within an allelic series).

With CGTCACCC, the binding signal was 9.31 upbm affinity estimate (log intensity, higher = more binding, comparable within an allelic series).

Take ACTTTATG: the binding signal was 10.9 upbm affinity estimate (log intensity, higher = more binding, comparable within an allelic series).

In the case of CATCGGAC, the binding signal is 9.14 upbm affinity estimate (log intensity, higher = more binding, comparable within an allelic series).

Turning to GACGACGC, the binding signal was 9.16 upbm affinity estimate (log intensity, higher = more binding, comparable within an allelic series).

Regarding CTGATGAA, the binding signal is 11.2 upbm affinity estimate (log intensity, higher = more binding, comparable within an allelic series).

AACCAATT: the binding signal was 12.6 upbm affinity estimate (log intensity, higher = more binding, comparable within an allelic series).

Take CCGAACCC: the binding signal is 9.29 upbm affinity estimate (log intensity, higher = more binding, comparable within an allelic series).

Turning to AGGTTCGC, the binding signal was 9.02 upbm affinity estimate (log intensity, higher = more binding, comparable within an allelic series).

On to CAGAGAGC, for which the binding signal was 9.55 upbm affinity estimate (log intensity, higher = more binding, comparable within an allelic series).

Turning to CGTGTGCA, the binding signal was 9.31 upbm affinity estimate (log intensity, higher = more binding, comparable within an allelic series).

For ACGTCGCC, the binding signal was 9.36 upbm affinity estimate (log intensity, higher = more binding, comparable within an allelic series).

AATAGGGT: the binding signal is 11.5 upbm affinity estimate (log intensity, higher = more binding, comparable within an allelic series).

With ATCAATTC, the binding signal was 11.9 upbm affinity estimate (log intensity, higher = more binding, comparable within an allelic series).

For the sequence GAGGCTGC, the binding signal was 9.36 upbm affinity estimate (log intensity, higher = more binding, comparable within an allelic series).

As for TAAACTCA, the binding signal was 11.1 upbm affinity estimate (log intensity, higher = more binding, comparable within an allelic series).

With GCGTGCCA, the binding signal is 9.45 upbm affinity estimate (log intensity, higher = more binding, comparable within an allelic series).

Regarding GGACAACC, the binding signal was 9.23 upbm affinity estimate (log intensity, higher = more binding, comparable within an allelic series).

Consider GCACGTCC, for which the binding signal was 9.27 upbm affinity estimate (log intensity, higher = more binding, comparable within an allelic series).

Consider GCTCCAGA, for which the binding signal was 9.02 upbm affinity estimate (log intensity, higher = more binding, comparable within an allelic series).

As for CATATTGG, the binding signal is 11.3 upbm affinity estimate (log intensity, higher = more binding, comparable within an allelic series).

AGATCAAT: the binding signal was 11.6 upbm affinity estimate (log intensity, higher = more binding, comparable within an allelic series).

For the sequence CCAAGCTC, the binding signal is 9.43 upbm affinity estimate (log intensity, higher = more binding, comparable within an allelic series).

As to AGGTTTAA, the binding signal is 11.4 upbm affinity estimate (log intensity, higher = more binding, comparable within an allelic series).

In the case of GAAAGACC, the binding signal was 9.45 upbm affinity estimate (log intensity, higher = more binding, comparable within an allelic series).

Take CCGACCCC: the binding signal is 9.36 upbm affinity estimate (log intensity, higher = more binding, comparable within an allelic series).

As for TTAACAAA, the binding signal was 12.4 upbm affinity estimate (log intensity, higher = more binding, comparable within an allelic series).

As to CGCGTCAG, the binding signal is 9.26 upbm affinity estimate (log intensity, higher = more binding, comparable within an allelic series).

With ACCGTGCG, the binding signal was 9.43 upbm affinity estimate (log intensity, higher = more binding, comparable within an allelic series).

Consider GCCAGCAC, for which the binding signal was 9.5 upbm affinity estimate (log intensity, higher = more binding, comparable within an allelic series).

Turning to CTCCGTAC, the binding signal was 9.24 upbm affinity estimate (log intensity, higher = more binding, comparable within an allelic series).

In the case of ACGCGCGG, the binding signal is 9.29 upbm affinity estimate (log intensity, higher = more binding, comparable within an allelic series).

Turning to TCGTAACA, the binding signal is 11.3 upbm affinity estimate (log intensity, higher = more binding, comparable within an allelic series).
